TMEM16A act: mouse TMEM16A channel activation, primary screen. Q8BHY3. HEK293 TMEM16A/YFP-H148Q/I152L, iodide quench fluorescence; hits give low values. B-score at 10 µM. 340,000 tested, 0.3% active;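 active = fluorescence-ratio B-score plate-corrected deviation score at least 3 library SD below zero, with starting fluorescence score within 5 deviations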;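 note: channel opened by trigger with iodide after compound preincubation; score built on the fluorescence ratio of max minus min over baseline; more negative score means more quench and so TMEM16A activation or potentiation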
Kir21 inh: blocks the mouse Kir2.1 inward-rectifier potassium channel. P35561. HEK293-Kir2.1, FluxOR thallium flux fluorescence; hits give low values. B-score at 10 µM. 310,000 tested, 0.85% active. AID 1672;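 active = fluorescence ratio B-score at or below minus 3 SD of library scores, with starting-brightness B-score within 2 SD, cut at about -4.2 in these data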;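 note: channel flux triggered by added potassium and thallium sulfate stimulus; B-score of peak minus minimum fluorescence over baseline after thallium stimulus; more negative B-score means stronger Kir2.1 block with less thallium influx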
Target sequence (P35561 whole entry, looked up): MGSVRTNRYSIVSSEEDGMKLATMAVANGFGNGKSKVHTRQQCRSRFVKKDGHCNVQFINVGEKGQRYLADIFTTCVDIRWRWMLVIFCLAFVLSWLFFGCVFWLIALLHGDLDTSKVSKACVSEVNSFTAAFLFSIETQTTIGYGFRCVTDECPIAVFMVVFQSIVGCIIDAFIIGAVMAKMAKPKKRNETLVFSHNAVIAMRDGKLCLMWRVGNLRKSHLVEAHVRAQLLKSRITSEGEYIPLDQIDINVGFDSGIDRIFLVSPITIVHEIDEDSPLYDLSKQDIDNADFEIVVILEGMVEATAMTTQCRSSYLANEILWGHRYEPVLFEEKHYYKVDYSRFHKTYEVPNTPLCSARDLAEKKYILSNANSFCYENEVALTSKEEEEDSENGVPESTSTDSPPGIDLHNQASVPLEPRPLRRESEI
CHT inh: inhibits the human high affinity choline transporter. Q9GZV3. CHT-expressing cells, membrane potential dye, choline response; hits give low values. B-score at 10 µM. 310,000 tested, 0.86% active. AID 488975;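 active = B-score over 3 SD under the library average, and starting fluorescence ratio not unusually high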;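 note: choline stimulus applied at its EC90 after an EC20 pre-addition; B-score computed on integrated fluorescence ratio after choline addition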
GPR7 antagonist: human neuropeptides B/W receptor 1 antagonism; P48145; GPR7-expressing cells, fluorescence antagonist assay; 290,000 tested, 1.1% active; inhibition, % at 4.4 µM; in the data active = inhibition above about 16%, passing the limit was not always enough;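 note: cells stimulated with the agonist NPW; 0% = agonist with vehicle and 100% = vehicle without agonist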
ANO1 block: inhibitors of mouse TMEM16A calcium-activated chloride channel | HEK293 TMEM16A/YFP iodide influx fluorescence, ionomycin | normalized B-score (activity score, 25-100; higher = stronger inhibition) at 10 µM | 310,000 tested, 1.2% active | AID 588511;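 active = ratio plate-corrected score three or more library SD toward inhibition, starting fluorescence score within five deviations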;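 note: score derived from kinetic fluorescence span divided by baseline fluorescence per well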
CHT PAM: allosteric activators of human choline transporter CHT; B-score at 10 µM; AID 488977; 310,000 tested, 0.49% active; Q9GZV3; CHT-expressing cells, membrane potential dye, choline EC20; hits give high values; LV-AA mutant CHT in HEK293 cells;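 active = initial fluorescence not abnormally high and integrated response B-score, plate-corrected, over 3 SD above library mean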
hERG inh: hERG (human) inhibition as Kir2.1 counter-screen | shares compounds with Kir21 inh | hERG-expressing cells, thallium flux | inhibition, % at 10 µM | 320 tested, 20% active;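 note: host cells are CHO cells stably expressing hERG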
KCNK9 spec: human KCNK9 off-target activity of Kir2.1 blockers; shares compounds with Kir21 inh; KCNK9-expressing cells, ion flux inhibition; inhibition, % at 10 µM; 320 tested, 5% active; AID 2329
Kir21 ephys inh: inhibitors of mouse Kir2.1 potassium channel; shares compounds with Kir21 inh; Kir2.1 cells, automated patch-clamp current inhibition; inhibition, % at 25 µM; 320 tested, 71% active; AID 463252
Active calls of the source: *. Most compounds without a hit are left out; they make up all but 3.7% or so of the library. Unless noted, the rule behind the calls is not given here.

How did CCn1c(COc2ccccc2)nnc1SCc1ccc(C#N)cc1 do in these assays?
TMEM16A act: inactive; Kir21 inh: -6.47*; CHT inh: inactive; GPR7 antagonist: 10.1; ANO1 block: inactive; CHT PAM: inactive; hERG inh: inactive; KCNK9 spec: inactive; Kir21 ephys inh: 25.0%*

Results for CCc1nc(C)cn1S(=O)(=O)c1cc(Cl)c(OC)cc1Cl ?
TMEM16A act: inactive; Kir21 inh: -10.4*; CHT inh: inactive; GPR7 antagonist: 2.4; ANO1 block: inactive; CHT PAM: inactive; hERG inh: inactive; KCNK9 spec: inactive; Kir21 ephys inh: 51.4%*

How did O=C(c1cccc(C(F)(F)F)c1)C1CCCN(Cc2cccc(OCCO)c2)C1 (stereo not given) do in these assays?
TMEM16A act: inactive; Kir21 inh: -1.97; CHT inh: inactive; GPR7 antagonist: -3.8; ANO1 block: inactive; CHT PAM: inactive

How did CSc1ccc(CN2CCN(C(C)C)C(CCO)C2)cc1 (stereo not given) do in these assays?
TMEM16A act: inactive; Kir21 inh: -1.18; CHT inh: inactive; GPR7 antagonist: -4.3; ANO1 block: inactive; CHT PAM: inactive

What do the screens show for `CCc1nc(C)cn1S(=O)(=O)c1cc(Br)ccc1OC`?
TMEM16A act: inactive; Kir21 inh: -8.91*; CHT inh: inactive; GPR7 antagonist: -1.9; ANO1 block: inactive; CHT PAM: inactive; hERG inh: inactive; KCNK9 spec: inactive; Kir21 ephys inh: 64.2%*

What do the screens show for `O=C(c1ccc2c(c1)N(Cc1ccccc1)CCS2)N1CCCCC1`?
TMEM16A act: inactive; Kir21 inh: -5.77*; CHT inh: inactive; GPR7 antagonist: -7.3; ANO1 block: inactive; CHT PAM: inactive; hERG inh: inactive; KCNK9 spec: inactive; Kir21 ephys inh: inactive

Results for CN(CC(=O)Nc1ccncc1)S(=O)(=O)c1ccc(Br)cc1 ?
TMEM16A act: inactive; Kir21 inh: 1.79; CHT inh: inactive; GPR7 antagonist: -2.1; ANO1 block: inactive; CHT PAM: inactive

What do the screens show for `Cc1ccc(/C(=N/Nc2nc3ccccc3s2)C2=C(O)c3ccccc3C2=O)cc1`?
TMEM16A act: inactive; Kir21 inh: 4.41; CHT inh: inactive; GPR7 antagonist: -6.7; ANO1 block: inactive; CHT PAM: inactive; hERG inh: inactive; KCNK9 spec: inactive; Kir21 ephys inh: inactive

What do the screens show for `CCOc1ccc(CN2CCC(Cc3ccccc3)CC2)cc1`?
TMEM16A act: inactive; Kir21 inh: -5.79*; CHT inh: inactive; GPR7 antagonist: -9.2; ANO1 block: inactive; CHT PAM: inactive; hERG inh: 68.0%*; KCNK9 spec: inactive; Kir21 ephys inh: 49.3%*

Results for C=CCc1ccccc1OCCNCc1ccccc1 ?
TMEM16A act: inactive; Kir21 inh: -8.86*; CHT inh: inactive; GPR7 antagonist: -0.4; ANO1 block: inactive; CHT PAM: inactive; hERG inh: inactive; KCNK9 spec: inactive; Kir21 ephys inh: 75.3%*

What do the screens show for `CC(C)(C)OC(=O)N1CCC(C(=O)Nc2ccc3c(c2)CCC3)CC1`?
TMEM16A act: inactive

What do the screens show for `CCCCN1C(=O)C(=Nc2cccc3cnccc23)c2ccccc21`?
TMEM16A act: inactive; Kir21 inh: -7.46*; CHT inh: inactive; GPR7 antagonist: 4.2; ANO1 block: inactive; CHT PAM: inactive; hERG inh: inactive; KCNK9 spec: inactive; Kir21 ephys inh: inactive

What do the screens show for `C#CCOc1ccc(/C=C2/C(=O)NN(c3ccc(F)cc3)C2=O)cc1OC`?
TMEM16A act: inactive; Kir21 inh: 0.66; CHT inh: inactive; GPR7 antagonist: -24.9; ANO1 block: inactive; CHT PAM: inactive

How did C/C=C/c1ccc(OCCCCN(C)Cc2ccccc2)c(OC)c1 do in these assays?
TMEM16A act: inactive; Kir21 inh: -9.87*; CHT inh: inactive; GPR7 antagonist: 13.7; ANO1 block: inactive; CHT PAM: inactive; hERG inh: 62.0%*; KCNK9 spec: inactive; Kir21 ephys inh: 45.7%*

What do the screens show for `COc1ccc(C(=O)NCC(=O)N/N=C/c2cccc(OC(=O)c3ccco3)c2)cc1OC`?
TMEM16A act: inactive; Kir21 inh: 1.24; CHT inh: inactive; GPR7 antagonist: -6.2; ANO1 block: inactive; CHT PAM: inactive

What do the screens show for `CCC(C)c1ccccc1N1CC(C(=O)Nc2cc(S(=O)(=O)N3CCOCC3)ccc2OC)CC1=O` (stereo not given)?
TMEM16A act: inactive; Kir21 inh: 1.08; CHT inh: inactive; GPR7 antagonist: -10.3; ANO1 block: inactive; CHT PAM: inactive

How did NC(=O)CSc1ncc(-c2ccc([N+](=O)[O-])cc2)[nH]1 do in these assays?
TMEM16A act: inactive; Kir21 inh: -1.29; CHT inh: inactive; GPR7 antagonist: -20.6; ANO1 block: inactive; CHT PAM: inactive

How did CC(CCCN(C)C)C(Cc1ccccc1)c1ccccc1 (stereo not given) do in these assays?
TMEM16A act: inactive; Kir21 inh: -6.37*; CHT inh: inactive; ANO1 block: inactive; CHT PAM: inactive; hERG inh: inactive; KCNK9 spec: inactive; Kir21 ephys inh: 4.0%*

Results for O=C(COC(=O)c1cc(NS(=O)(=O)c2cccs2)ccc1O)Nc1ccccc1 ?
TMEM16A act: inactive; Kir21 inh: 0.59; CHT inh: inactive; GPR7 antagonist: -2.9; ANO1 block: inactive; CHT PAM: inactive

What do the screens show for `CCCCN1C(=O)/C(=C2\SC(N3CCCCC3)=NC2=O)c2ccccc21`?
TMEM16A act: inactive; Kir21 inh: -0.5; CHT inh: inactive; GPR7 antagonist: -5.2; ANO1 block: inactive; CHT PAM: inactive

Results for CC(C)(C)c1ccc(OCC(=O)N(Cc2cccs2)C2CCS(=O)(=O)C2)cc1 (stereo not given) ?
TMEM16A act: inactive; Kir21 inh: 1.24; CHT inh: inactive; GPR7 antagonist: 12.5; ANO1 block: inactive; CHT PAM: inactive

How did Cc1c(NC(=O)COC(=O)c2ccc(Br)o2)c(=O)n(-c2ccccc2)n1C do in these assays?
TMEM16A act: inactive; Kir21 inh: 1.76; CHT inh: inactive; GPR7 antagonist: -16.1; ANO1 block: inactive; CHT PAM: inactive; hERG inh: inactive; KCNK9 spec: inactive; Kir21 ephys inh: inactive

What do the screens show for `CCc1ccc(Nc2n[n+](-c3ccccc3)c(/C=C/c3ccccc3)s2)cc1`?
Kir21 inh: -7.65*; CHT inh: inactive; GPR7 antagonist: -2.3; ANO1 block: inactive; CHT PAM: inactive; hERG inh: 68.0%*; KCNK9 spec: inactive; Kir21 ephys inh: inactive

Source: PubChem BioAssay
